Results published in PubChem BioAssay (NCATS).
Results filed as inconclusive are left out. Active and inactive are the calls of the source. Unless noted, calls come from the whole dose curve; as a rule, active = well fitted curve in either direction with a large enough effect (not every such curve was filed as active); inconclusive = small, poorly fitted or top-dose-only effect, or another doubt; inactive = flat fitted curve, though single readings scatter.

Assays:
[1] = target: Lysosomal acid glucosylceramidase (Homo sapiens) (UniProt P04062); experiment: Glucocerebrosidase-p2 (AID 348; in the data active = potency below about 10 µM; note: potency is the fitted concentration of half-maximal effect); settings: purified GBA, blue fluorogenic substrate, 40 min
Chain of Lysosomal acid glucosylceramidase (Homo sapiens) (P04062 whole entry, looked up): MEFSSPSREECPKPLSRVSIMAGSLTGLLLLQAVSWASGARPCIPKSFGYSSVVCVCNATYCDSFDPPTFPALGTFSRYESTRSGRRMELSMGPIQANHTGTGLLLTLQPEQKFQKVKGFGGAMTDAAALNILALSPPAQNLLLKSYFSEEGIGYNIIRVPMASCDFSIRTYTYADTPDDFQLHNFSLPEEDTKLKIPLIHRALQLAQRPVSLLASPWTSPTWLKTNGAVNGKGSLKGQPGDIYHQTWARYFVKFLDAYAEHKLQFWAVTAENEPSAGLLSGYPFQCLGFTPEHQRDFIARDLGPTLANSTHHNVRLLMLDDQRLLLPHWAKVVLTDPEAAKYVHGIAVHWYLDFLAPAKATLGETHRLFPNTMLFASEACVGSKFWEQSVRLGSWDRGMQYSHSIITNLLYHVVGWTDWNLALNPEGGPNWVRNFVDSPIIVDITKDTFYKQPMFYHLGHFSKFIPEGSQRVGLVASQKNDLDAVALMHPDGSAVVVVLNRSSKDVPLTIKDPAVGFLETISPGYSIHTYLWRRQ
Method in brief: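 Normal human glucocerebrosidase (0.2 nM) with blue fluorogenic substrate (80 uM final) in citrate/phosphate pH 5.9 with 10mM sodium taurocholate, 0.01% tween-20; 40 min RT, NaOH/glycine stop; fluorescence Ex 365/Em 440; AC50 from a titration from 0.6 nM upwards.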

[2] = AP1 Signaling Pathway (AID 357); settings: ME-180 AP-1-bla reporter, EGF-induced, beta-lactamase ratio, 5 h; at 7.69 µM (top of the series) unless noted;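 note: ME-180 reporter cells stimulated with EGF at its EC50 level; % is set by controls: 0 for no effect and ±100 for the full control effect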
Method in brief: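 A ratiometric CCF4 readout (405 nm excitation; 460 and 530 nm emission) quantified AP-1-driven beta-lactamase in ME-180 cells after 5 h with compound and EC50 EGF; AC50 values were derived for activators and inhibitors.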

[3] = target: Cytochrome P450 1A2 (Homo sapiens) (UniProt P05177); experiment: p450-cyp1a2 (AID 410; calls by dose curve; note: potency is the fitted concentration of half-maximal effect;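 for activity change, negative = inhibition: -100% = full effect of reference inhibitor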); settings: recombinant CYP1A2, luciferin-ME demethylation, luminescence; series mostly up to 57 µM
Chain of Cytochrome P450 1A2 (Homo sapiens) (P05177 whole entry, looked up): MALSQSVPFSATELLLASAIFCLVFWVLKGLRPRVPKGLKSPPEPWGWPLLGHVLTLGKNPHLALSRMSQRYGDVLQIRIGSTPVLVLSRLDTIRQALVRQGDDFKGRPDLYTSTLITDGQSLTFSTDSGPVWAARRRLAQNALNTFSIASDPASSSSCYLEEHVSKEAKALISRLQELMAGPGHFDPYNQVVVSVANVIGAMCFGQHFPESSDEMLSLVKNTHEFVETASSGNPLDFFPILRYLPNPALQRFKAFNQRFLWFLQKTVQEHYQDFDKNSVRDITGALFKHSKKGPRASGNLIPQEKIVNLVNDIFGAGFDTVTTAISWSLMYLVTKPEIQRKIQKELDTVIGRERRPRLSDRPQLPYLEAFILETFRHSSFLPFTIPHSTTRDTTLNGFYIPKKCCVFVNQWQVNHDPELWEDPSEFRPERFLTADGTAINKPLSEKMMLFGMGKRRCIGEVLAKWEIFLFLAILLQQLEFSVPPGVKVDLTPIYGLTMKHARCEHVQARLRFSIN
Method in brief: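 O-Demethylation of luciferin 6' methyl ether by human CYP1A2 is monitored as luciferase luminescence. Substrate sits at Km (100uM); enzyme is 20nM. Values are scaled to 57 uM furafylline as maximal inhibition.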

[4] = NFAT Signaling Pathway (AID 444); settings: Jurkat NFAT-bla M1, carbachol, beta-lactamase ratio, 5 h; at 7.69 µM (top of the series) unless noted;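 note: carbachol stimulus at about its EC50 of 1 µM final; % is set by controls: 0 for no effect and ±100 for the full control effect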
Method in brief: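 Read-out: CCF4 FRET ratio (460 nm/530 nm) after 1 h RT dye loading, used for %activity and AC50 from titration series. Cells: Jurkat NFAT-β-lactamase/M1 line, treated with compound plus 1 uM carbachol for 5 h, 37 °C.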

[5] = Stat Signaling Pathway (AID 446); settings: ME-180 SIE beta-lactamase reporter, IL-6 stimulated, 5 h; at 7.69 µM (top of the series) unless noted;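 note: ME-180 cervical cancer cells given 40 pM IL-6 alongside compound; SIE-controlled beta-lactamase reporter measured as 460/530 nm FRET emission ratio; % is set by controls: 0 for no effect and ±100 for the full control effect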
Method in brief: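 Overnight-plated ME-180 cells bearing a STAT Inducible Element beta-lactamase reporter; 5 h co-exposure to compound and 40 pM IL-6; values normalized to 300 pM IL-6 and 125 nM JAK inhibitor controls.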

[6] = target: Mitogen-activated protein kinase 10 (Mus musculus) (UniProt Q61831); experiment: JNK3 AlphaScreen Assay (AID 530); settings: JNK3 lysate, c-Jun phosphorylation; series mostly up to 57.1 µM;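 note: kinase came from lysate of stimulated human HepG2 cells; signal reports phosphorylation of biotinylated GST-cJun 1-79 at Ser73 with 10 µM ATP; % is set by controls: 0 for no effect and ±100 for the full control effect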
Method in brief: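 qHTS titrations with 15 min compound pre-incubation before adding ATP (10 uM final). Read-out: AlphaScreen of Ser73-phosphorylated biotin-GST-cJun using HepG2 lysate JNK3 activated by IL-1β and TNFα.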

[7] = target: Cytochrome P450 3A4 (Homo sapiens) (UniProt P08684); experiment: qHTS Assay for Activators of Cytochrome P450 3A4 (AID 885; active = well fitted curve in the direction sought with a large enough effect; an effect the other way counts as inactive or inconclusive; note: nearly all actives have a fitted effect of over 65% in size); settings: recombinant CYP3A4, Luciferin-PPXE luminescence, 60 min; series mostly up to 57.1 µM
Chain of Cytochrome P450 3A4 (Homo sapiens) (P08684 whole entry, looked up): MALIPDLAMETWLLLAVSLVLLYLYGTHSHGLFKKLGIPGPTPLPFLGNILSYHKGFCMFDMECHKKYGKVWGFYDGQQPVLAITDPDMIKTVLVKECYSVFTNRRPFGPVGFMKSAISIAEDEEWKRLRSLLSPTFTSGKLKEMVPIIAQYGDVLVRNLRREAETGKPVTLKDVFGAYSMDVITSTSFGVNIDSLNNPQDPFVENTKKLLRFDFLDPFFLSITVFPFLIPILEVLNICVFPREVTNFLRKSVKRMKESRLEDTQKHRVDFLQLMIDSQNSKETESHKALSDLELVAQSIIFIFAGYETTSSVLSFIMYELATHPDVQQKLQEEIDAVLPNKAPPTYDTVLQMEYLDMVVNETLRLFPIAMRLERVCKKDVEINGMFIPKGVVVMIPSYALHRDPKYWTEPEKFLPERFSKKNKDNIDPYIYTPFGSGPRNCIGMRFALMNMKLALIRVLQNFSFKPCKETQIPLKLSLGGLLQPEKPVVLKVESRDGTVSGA
Method in brief: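 Using 20nM recombinant human CYP3A4 in potassium phosphate (200mM), substrate Luciferin-PPXE at 25uM, luminescent luciferin detection followed a 60-min RT NADPH reaction; data scaled to 57 uM ketoconazole.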

[8] = qHTS Assay for Lipid Storage Modulators (AID 1519; calls by dose curve); settings: Drosophila S3 cells, BODIPY lipid droplet/cell ratio, laser cytometry, cells loaded with oleic acid; for activity change, negative = inhibition: at 57.5 µM (top of the series)
Method in brief: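 Cells seeded at 5,000 per well were treated with compounds over a concentration series and loaded with oleic acid (400 uM, as added). Lipid droplet fluorescence (488 nm excitation, 500-530 nm channel) was read by laser-scanning cytometry and normalized to 20 uM Triacsin C.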

[9] = target: Glucocorticoid receptor (Homo sapiens) (UniProt P04150); experiment: GR-GFP Redistribution (AID 450;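 active = compounds whose dose series gives a full or clear partial fitted curve of increased nuclear translocation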; note: potency is the fitted concentration of half-maximal effect); settings: U2OS GR-GFP nuclear translocation, laser cytometry, 2 h
Chain of Glucocorticoid receptor (Homo sapiens) (P04150 whole entry, looked up, the tested form may be a part): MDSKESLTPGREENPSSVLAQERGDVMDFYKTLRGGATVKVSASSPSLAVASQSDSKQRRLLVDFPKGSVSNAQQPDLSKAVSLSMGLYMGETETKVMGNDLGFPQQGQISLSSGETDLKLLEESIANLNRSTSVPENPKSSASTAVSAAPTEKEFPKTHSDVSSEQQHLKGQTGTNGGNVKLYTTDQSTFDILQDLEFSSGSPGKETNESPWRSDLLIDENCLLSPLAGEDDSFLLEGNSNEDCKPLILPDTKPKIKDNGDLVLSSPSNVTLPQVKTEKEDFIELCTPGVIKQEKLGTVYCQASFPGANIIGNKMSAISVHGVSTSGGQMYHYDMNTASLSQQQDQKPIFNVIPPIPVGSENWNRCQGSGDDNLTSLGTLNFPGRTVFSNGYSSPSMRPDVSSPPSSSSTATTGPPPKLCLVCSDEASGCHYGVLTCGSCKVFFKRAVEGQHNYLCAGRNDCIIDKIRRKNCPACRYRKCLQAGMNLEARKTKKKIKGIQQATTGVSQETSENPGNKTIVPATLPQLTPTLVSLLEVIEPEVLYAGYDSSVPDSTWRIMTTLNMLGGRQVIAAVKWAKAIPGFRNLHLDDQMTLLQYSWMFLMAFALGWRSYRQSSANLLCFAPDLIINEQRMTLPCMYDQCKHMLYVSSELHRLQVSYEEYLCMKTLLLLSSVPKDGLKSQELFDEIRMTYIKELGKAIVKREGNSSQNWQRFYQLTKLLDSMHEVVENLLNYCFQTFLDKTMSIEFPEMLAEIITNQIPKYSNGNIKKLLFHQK

[10] = target: Glucocorticoid receptor (Homo sapiens) (UniProt P04150); experiment: GR-EFC Redistribution (AID 451; calls by dose curve; note: potency is the fitted concentration of half-maximal effect); settings: CHO-K1 GR-EFC translocation, beta-gal luminescence, 2 h
Method in brief: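 Translocation of GR-ED fusion to nuclear EA restores b-gal, read by luminescence after 1 h room-temperature detection. Engineered CHO-K1 biosensor cells, 1,000/well, exposed 2 h at 37 C to titrations up to 46 uM final.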

[11] = target: 3',5'-cyclic-AMP phosphodiesterase 4B (Homo sapiens) (UniProt Q07343); experiment: qHTS Assay for Inhibitors of PDE-IV (AID 607; active = well fitted activation curve with a large enough effect in the main read-out, with a control signal flat, not every such curve was filed as active; note: % of control where 0% means no effect); settings: HEK293 ACTOne CNG channel cells, membrane potential fluorescence; series mostly up to 22.9 µM
Chain of 3',5'-cyclic-AMP phosphodiesterase 4B (Homo sapiens) (Q07343 whole entry, looked up): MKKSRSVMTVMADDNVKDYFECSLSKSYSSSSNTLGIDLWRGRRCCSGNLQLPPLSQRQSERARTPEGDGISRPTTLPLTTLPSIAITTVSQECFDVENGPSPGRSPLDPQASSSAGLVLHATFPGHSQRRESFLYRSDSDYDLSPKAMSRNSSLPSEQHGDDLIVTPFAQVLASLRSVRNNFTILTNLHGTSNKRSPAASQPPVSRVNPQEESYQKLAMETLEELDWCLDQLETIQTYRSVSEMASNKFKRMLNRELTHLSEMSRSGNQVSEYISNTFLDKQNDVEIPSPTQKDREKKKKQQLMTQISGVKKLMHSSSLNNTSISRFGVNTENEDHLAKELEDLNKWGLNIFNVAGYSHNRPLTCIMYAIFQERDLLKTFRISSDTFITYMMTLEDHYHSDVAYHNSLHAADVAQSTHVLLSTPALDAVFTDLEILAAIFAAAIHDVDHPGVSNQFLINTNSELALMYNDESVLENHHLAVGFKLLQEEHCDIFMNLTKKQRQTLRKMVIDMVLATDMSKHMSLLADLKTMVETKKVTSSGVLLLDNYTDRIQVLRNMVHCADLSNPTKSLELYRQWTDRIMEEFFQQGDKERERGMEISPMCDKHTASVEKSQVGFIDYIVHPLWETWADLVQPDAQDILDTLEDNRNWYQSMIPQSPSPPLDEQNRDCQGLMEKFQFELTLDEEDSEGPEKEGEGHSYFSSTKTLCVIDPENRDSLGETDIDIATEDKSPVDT
Method in brief: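 Live HEK293 cells with a modified cyclic nucleotide-gated (CNG) channel report intracellular cAMP via membrane-potential dye fluorescence (ex 535/em 590 nm). Endogenous PDE-IV was targeted. Compounds were tested at up to 22.9 uM final; RO 20-1724 100 uM served as control.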

[12] = target: Cytochrome P450 3A4 (Homo sapiens) (UniProt P08684); experiment: qHTS Assay for Inhibitors and Substrates of Cytochrome P450 3A4 (AID 884; active = well fitted curve in the direction sought with a large enough effect; an effect the other way counts as inactive or inconclusive; note: potency is the fitted concentration of half-maximal effect; nearly all actives have a fitted effect of over 50% in size); settings: recombinant CYP3A4, Luciferin-PPXE luminescence; series mostly up to 57.1 µM
Method in brief: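 Luminescent readout of luciferin produced by CYP3A4 (20 nM) dealkylation of Luciferin-PPXE, 25 uM (its KM). NADPH-driven reaction ran 60 min at RT after 10 min compound preincubation; data scaled to 57 uM ketoconazole as 100% inhibition.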

[13] = Confirmation and Secondary Assay for Modulators of Hemoglobin Beta Chain Splicing at IVS2 654 locus (AID 910; active = well fitted curve in the direction sought with a large enough effect; an effect the other way counts as inactive or inconclusive;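 note: HeLa cells stably carrying EGFP split by mutant beta-globin IVS2-654 intron; per-well total GFP intensity by laser scanning cytometry after 2-day treatment; % of control where 0% means no effect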); settings: HeLa EGFP-654 splicing reporter, GFP fluorescence, 48 h; series mostly up to 38.3 µM
Method in brief: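 Readout: per-well total peak green fluorescence (488 nm ex, 500–520 nm em) from objects 5–250 µm, reflecting correct splicing of an EGFP-654 reporter. Compounds were applied for 2 days at 37 °C to overnight-plated HeLa EGFP-654 cells; controls were DMSO and 500 nM IVS2-654 PNA.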

[14] = qHTS Assay for Identification of Small Molecule Agonists for Hypoxia Response Element Signaling Pathway (AID 914; active = well fitted activation curve with a large enough effect in the signal ratio, with a control signal flat, not every such curve was filed as active; the % refers to the signal ratio; note: potency is the fitted concentration of half-maximal effect; for activation: % of control where 0% means no effect); settings: ME-180 (cervical carcinoma) HRE-bla reporter, beta-lactamase ratio, CoCl2, 17 h; activation: stronger effect = higher value
Method in brief: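 qHTS titration; ME-180 HRE-bla cells; EC50 CoCl2 co-treatment, 17 h at 37 degrees Celsius; CCF4 dye, ex 405nm, em 460nm and 530nm; %Activity from ratio; AC50.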

[15] = Confirmation and Secondary Assay for Modulators of Hemoglobin Beta Chain Splicing at IVS2 705 locus (AID 930; active = well fitted curve in the direction sought with a large enough effect; an effect the other way counts as inactive or inconclusive;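 note: HeLa cells stably expressing the EGFP-705 splicing reporter; GFP fluorescence per well restored by corrected splicing of the IVS2-705 intron in EGFP; % of control where 0% means no effect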); settings: HeLa EGFP-705 splicing reporter, GFP fluorescence, 48 h; series mostly up to 38.3 µM
Method in brief: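 Secondary splice-site specificity test uses HeLa expressing CMV-driven EGFP interrupted by IVS2-705; cells were treated 2 days at 37C with 500 nM antisense PNA as positive control.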

[16] = target: Ubiquitin carboxyl-terminal hydrolase 1 (Homo sapiens) (UniProt O94782); experiment: Inhibitors of USP1/UAF1: Pilot qHTS (AID 504865; active = well fitted curve in the direction sought with a large enough effect; an effect the other way counts as inactive or inconclusive;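 note: rhodamine fluorescence freed from ubiquitin-rhodamine substrate followed over time; top concentration of the series differs between compounds; % is set by controls: 0 for no effect and ±100 for the full control effect; nearly all actives have a fitted effect of over 35% in size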); settings: purified USP1/UAF1, Ub-rhodamine cleavage fluorescence; series mostly up to 54.9 µM
Chain of Ubiquitin carboxyl-terminal hydrolase 1 (Homo sapiens) (O94782 whole entry, looked up): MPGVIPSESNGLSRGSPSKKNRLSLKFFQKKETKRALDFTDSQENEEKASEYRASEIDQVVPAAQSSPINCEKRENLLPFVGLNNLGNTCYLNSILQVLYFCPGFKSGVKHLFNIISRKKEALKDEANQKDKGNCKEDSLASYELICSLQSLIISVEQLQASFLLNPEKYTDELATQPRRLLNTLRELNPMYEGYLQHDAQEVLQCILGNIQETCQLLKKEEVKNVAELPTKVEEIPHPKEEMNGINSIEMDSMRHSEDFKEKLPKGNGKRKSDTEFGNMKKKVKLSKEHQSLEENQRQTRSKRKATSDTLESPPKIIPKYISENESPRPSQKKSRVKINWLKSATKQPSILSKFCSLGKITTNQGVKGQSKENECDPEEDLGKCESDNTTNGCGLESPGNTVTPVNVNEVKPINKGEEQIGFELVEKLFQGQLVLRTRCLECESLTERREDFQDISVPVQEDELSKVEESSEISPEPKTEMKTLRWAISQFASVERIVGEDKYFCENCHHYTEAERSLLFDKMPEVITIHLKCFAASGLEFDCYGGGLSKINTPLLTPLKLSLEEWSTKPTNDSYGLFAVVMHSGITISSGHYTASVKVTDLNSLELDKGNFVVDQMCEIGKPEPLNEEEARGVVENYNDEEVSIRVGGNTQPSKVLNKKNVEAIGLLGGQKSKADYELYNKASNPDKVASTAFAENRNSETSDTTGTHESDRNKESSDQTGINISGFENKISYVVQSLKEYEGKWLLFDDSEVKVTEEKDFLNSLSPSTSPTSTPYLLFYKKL
Method in brief: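 Enzyme-free wells gave the negative control, while test wells held 1nM USP1/UAF1 preincubated with compound for 15 min at room temperature. Ub-Rho at 150nM final started the reaction, and fluorescence at 480/540 nm was recorded kinetically.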

[17] = target: Cytochrome P450 2D6 (Homo sapiens) (UniProt P10635); experiment: qHTS Assay for Inhibitors and Substrates of Cytochrome P450 2D6 (AID 891; active = well fitted curve in the direction sought with a large enough effect; an effect the other way counts as inactive or inconclusive; note: nearly all actives have a fitted effect of over 60% in size; note: potency is the fitted concentration of half-maximal effect); settings: recombinant CYP2D6, luciferin-ME EGE luminescence; series mostly up to 57.1 µM
Chain of Cytochrome P450 2D6 (Homo sapiens) (P10635 whole entry, looked up): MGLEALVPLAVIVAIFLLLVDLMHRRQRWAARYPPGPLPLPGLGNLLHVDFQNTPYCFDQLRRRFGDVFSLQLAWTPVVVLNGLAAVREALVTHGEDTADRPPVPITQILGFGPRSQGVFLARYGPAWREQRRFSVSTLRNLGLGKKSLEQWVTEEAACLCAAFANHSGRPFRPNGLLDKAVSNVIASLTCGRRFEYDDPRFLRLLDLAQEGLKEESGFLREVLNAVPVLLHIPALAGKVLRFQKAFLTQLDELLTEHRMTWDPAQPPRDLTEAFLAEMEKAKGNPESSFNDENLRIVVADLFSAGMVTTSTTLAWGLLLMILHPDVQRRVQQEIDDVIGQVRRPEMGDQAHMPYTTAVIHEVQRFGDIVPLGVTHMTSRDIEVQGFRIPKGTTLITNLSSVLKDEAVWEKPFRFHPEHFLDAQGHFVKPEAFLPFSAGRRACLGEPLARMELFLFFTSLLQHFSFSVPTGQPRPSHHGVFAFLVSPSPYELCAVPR
Method in brief: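 Luminescent read-out of luciferin formed by 5 nM human CYP2D6 demethylating 30 uM Luciferin-ME EGE (Km level) over 60 min at room temperature after NADPH regeneration addition. Data normalized to full inhibition by 1.43 uM quinidine.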

[18] = target: Cytochrome P450 2C19 (Homo sapiens) (UniProt P33261); experiment: qHTS Assay for Inhibitors and Substrates of Cytochrome P450 2C19 (AID 899; active = well fitted curve in the direction sought with a large enough effect; an effect the other way counts as inactive or inconclusive; note: % is set by controls: 0 for no effect and ±100 for the full control effect; nearly all actives have a fitted effect of over 60% in size); settings: recombinant CYP2C19, luciferin-H EGE luminescence; series mostly up to 57.1 µM
Chain of Cytochrome P450 2C19 (Homo sapiens) (P33261 whole entry, looked up): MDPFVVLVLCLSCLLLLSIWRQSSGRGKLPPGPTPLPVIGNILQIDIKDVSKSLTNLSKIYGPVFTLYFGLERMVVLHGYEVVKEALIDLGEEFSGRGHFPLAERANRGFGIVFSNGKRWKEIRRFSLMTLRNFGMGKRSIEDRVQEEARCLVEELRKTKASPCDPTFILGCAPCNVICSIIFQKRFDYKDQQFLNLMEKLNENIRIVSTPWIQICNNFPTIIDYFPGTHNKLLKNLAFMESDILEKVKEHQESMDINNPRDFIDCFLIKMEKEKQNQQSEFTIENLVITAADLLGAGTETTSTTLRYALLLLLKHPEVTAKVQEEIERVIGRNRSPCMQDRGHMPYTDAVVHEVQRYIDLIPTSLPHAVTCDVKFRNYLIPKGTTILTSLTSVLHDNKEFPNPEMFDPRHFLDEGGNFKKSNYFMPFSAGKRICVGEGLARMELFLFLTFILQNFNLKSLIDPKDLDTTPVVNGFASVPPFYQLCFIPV
Method in brief: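 Luminescence readout of luciferin formed from 10uM Luciferin-H EGE (KM level) by 5 nM CYP2C19 in 50mM KPO4. 60 min NADPH-driven reaction at 37C after 10 min compound preincubation; data scaled to 57uM ketoconazole inhibition.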

[19] = measured here: cell count channel max response
[20] = measured here: lipid channel max response

O=C(Nc1cccc(F)c1)N1CCCC2(CCN(C(=O)c3cc(C(F)(F)F)cc(C(F)(F)F)c3)CC2)C1
17.1%: max response [8, 20]
inactive: Potency [1] > 11.4 µM | activity change, negative = inhibition [2] -25.5% | activity change, negative = inhibition [4] 23.3% | activity, negative = inhibition [5] -17.6% | Potency [6] | Potency [7] | activity change, negative = inhibition [8] 0.997%
12.9%: max response [8, 19]
active: Potency [3] 12.6 µM

Cc1ccccc1-c1cncnc1NCCN1CCOCC1
0.273%: max response [8, 19]
3.28%: max response [8, 20]
inactive: Potency [1] > 11.4 µM | activity change, negative = inhibition [2] 24.4% | activity, negative = inhibition [5] 7.48% | Potency [9] > 46 µM | Potency [10] > 46 µM | Potency [6] | Potency [11] | Potency [7] | Potency [13] | outcome [15] | activity change, negative = inhibition [8] 4.31% | Potency [16]
active: Potency [3] 15.8 µM | Potency [12] 1.58 µM | Potency [14] 3.16 µM

O=C(c1cc(C(F)(F)F)cc(C(F)(F)F)c1)N1CCC2(CC1)CN(Cc1ccccc1)C2
22.2%: max response [8, 19]
24.8%: max response [8, 20]
inactive: Potency [1] > 11.4 µM | activity change, negative = inhibition [2] -4.34% | Potency [3] | activity, negative = inhibition [5] 9.42% | Potency [10] > 46 µM | Potency [6] | Potency [11] | activity change, negative = inhibition [8] 1.87%

O=C(c1cnccn1)N1CCC2(CCCN(c3cccc(-c4ccccc4)c3)C2)CC1
18.4%: max response [8, 20]
active: Potency [3] 20 µM | Potency [12] 2 µM
inactive: Potency [1] > 11.4 µM | activity change, negative = inhibition [2] -16.1% | activity change, negative = inhibition [4] 5.03% | activity, negative = inhibition [5] -8.34% | Potency [10] > 46 µM | Potency [6] | Potency [7] | activity change, negative = inhibition [8] -1.76%
20.5%: max response [8, 19]

COc1ccccc1CN1CCC2(CC1)CCN(S(=O)(=O)c1ccccc1)CC2
23.6%: max response [8, 20]
inactive: Potency [1] > 11.4 µM | activity change, negative = inhibition [2] -0.16% | Potency [3] | activity, negative = inhibition [5] 5.45% | Potency [10] > 46 µM | Potency [6] | Potency [11] | activity change, negative = inhibition [8] 0.93%
19%: max response [8, 19]
active: Potency [17] 0.158 µM

FC(F)(F)c1cc(CN2CCC3(CCNCC3)CC2)cc(C(F)(F)F)c1
inactive: Potency [1] > 11.4 µM | activity change, negative = inhibition [2] 3.22% | Potency [3] | activity change, negative = inhibition [4] 9.54% | activity, negative = inhibition [5] 1.83% | Potency [10] > 46 µM | Potency [6] | Potency [11] | Potency [7] | activity change, negative = inhibition [8] -1.92%
-8.05%: max response [8, 19]
-9.72%: max response [8, 20]

CN(C)Cc1ccccc1-c1ccc2ncnc(N(C)Cc3ccco3)c2c1
7.91%: max response [8, 19]
12.6%: max response [8, 20]
inactive: Potency [1] > 11.4 µM | activity change, negative = inhibition [2] 3.42% | activity, negative = inhibition [5] -16.1% | Potency [9] > 46 µM | Potency [10] > 46 µM | Potency [6] | Potency [7] | outcome [15] | activity change, negative = inhibition [8] 3.94% | Potency [16]
active: Potency [3] 2 µM | Potency [17] 2 µM

O=c1cnc2cnc(N3CCOCC3)nc2n1C[C@H]1CCCO1
inactive: Potency [1] > 11.4 µM | activity change, negative = inhibition [2] 2.78% | activity, negative = inhibition [5] -3.88% | Potency [9] > 9.22 µM | Potency [10] > 46 µM | Potency [6] | Potency [11] | Potency [7] | activation [14] 9.58% | activity change, negative = inhibition [8] 5.43%
active: Potency [3] 10 µM
22.5%: max response [8, 20]
13.3%: max response [8, 19]

O=C(c1cc(C(F)(F)F)cc(C(F)(F)F)c1)N1CCC[C@@]2(CCN(c3ccncc3)C2)C1
-11%: max response [8, 19]
inactive: Potency [1] > 11.4 µM | activity change, negative = inhibition [2] 6.68% | Potency [3] | activity, negative = inhibition [5] 1.59% | Potency [10] > 46 µM | Potency [6] | Potency [11] | Potency [7] | activity change, negative = inhibition [8] 1.83%
active: Potency [12] 6.31 µM
-5.86%: max response [8, 20]

O=C(Nc1ccccc1)N1CCCC2(CCN(S(=O)(=O)c3ccccc3)CC2)C1
19.2%: max response [8, 19]
active: Potency [3] 15.8 µM
22%: max response [8, 20]
inactive: Potency [1] > 11.4 µM | activity change, negative = inhibition [2] -18.5% | activity, negative = inhibition [5] -7.13% | Potency [6] | Potency [11] | Potency [7] | activity change, negative = inhibition [8] 0.932%

FC(F)(F)c1cc(CN2CC[C@@]3(CCCNC3)C2)cc(C(F)(F)F)c1
10.6%: max response [8, 20]
inactive: Potency [1] > 11.4 µM | activity change, negative = inhibition [2] 7.88% | Potency [3] | activity, negative = inhibition [5] 4.03% | Potency [10] > 46 µM | Potency [6] | Potency [11] | Potency [7] | Potency [17] | Potency [18] | activity change, negative = inhibition [8] 1.16%
8.55%: max response [8, 19]
